# Measured values taken from PubChem BioAssay (EPA / NIEHS).
# Several values for one entry are separate records, joined by “and”; a condition that tells them apart may be missing. Equal entries are not always repeated. Some compounds were tested as several samples or in several runs, with calls that do not always agree. Activity calls are given as the source filed them. How the source made its calls: active means hit-call score of the fitted dose curve at least 0.9, where 1 is the maximum; inactive means score below 0.9.
# Assays:
# [1] = APR_HepG2_P-H2AX_72hr: Apredica 72-hour HepG2 Assay for H2AX Phosphorylation (AID 2282916); details: imaging, actives raise or lower the signal;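 further: phospho-histone H2A.x immunostain intensity per cell marking DNA damage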
# Summary of the method: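 HepG2 cells treated 72 h at 0.39–200 uM, 0.5% DMSO final, duplicates. Formaldehyde-fixed, Triton-permeabilised, immunostained for phospho-H2A.x with Hoechst; fluorescence imaged at 20x, bidirectional fit versus DMSO.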
# [2] = APR_HepG2_MitoMembPot_72hr: Apredica 72-hour HepG2 Assay for Mitochondrial Membrane Potential (AID 2282917); details: imaging, actives raise or lower the signal
# Summary of the method: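 HepG2 cells exposed 72 h to compounds at 0.39–200 uM (0.5% v/v DMSO, duplicates); MitoTracker Red CMXRos 250 nM loaded 30 min before 3.7% formaldehyde fixation, imaged by HCS fluorescence. Bidirectional fit versus DMSO.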
# [3] = APR_HepG2_MitoticArrest_72hr: Apredica 72-hour HepG2 Assay for Mitotic Arrest (AID 2282918); details: high-content imaging, actives raise or lower the signal
# Summary of the method: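 HepG2, 72 hr exposure, 0.39–200 uM in duplicate, 0.5% v/v DMSO final. Formaldehyde-fixed, Triton-permeabilized, anti-phospho-histone H3/FITC plus Hoechst. ArrayScan imaging at 20x; curves fit bidirectionally against DMSO baseline.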
# [4] = APR_HepG2_MicrotubuleCSK_72hr: Apredica 72-hour HepG2 Assay for Microtubule CSK Stabilty (AID 2282919); details: HepG2 microtubule cytoskeleton, high-content imaging, actives raise or lower the signal
# Summary of the method: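 HepG2 human liver cells were dosed for 72 h at ten concentrations from 0.39 to 200 uM in duplicate (0.5% v/v DMSO final). Fixed, permeabilized cells were immunostained for alpha-tubulin (Cy5) with a Hoechst counterstain and imaged at 20x.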
# [5] = APR_HepG2_P-H2AX_24hr: Apredica 24-hour HepG2 Assay for H2AX Phosphorylation (AID 2282920); details: high-content imaging, actives raise or lower the signal
# Summary of the method: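 HCS fluorescence imaging of phospho-H2A.x immunostain (with Hoechst 33342 nuclear counterstain) in HepG2 after 24 hr compound exposure; 10 concentrations, 0.39–200 uM, duplicate wells, 0.5% v/v DMSO. Gain or loss of signal fitted relative to DMSO baseline.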
# [6] = APR_HepG2_StressKinase_24hr: Apredica 24-hour HepG2 Assay for Stress Kinase (AID 2282922); details: HepG2 stress kinase (phospho-c-Jun) imaging, actives raise or lower the signal
# Summary of the method: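 HepG2 cells exposed 24 hr to compound at 0.39–200 uM (10 concentrations, duplicate), 0.5% v/v DMSO final. Fixed in 3.7% formaldehyde, permeabilized with Triton X-100, immunolabeled for phospho-c-Jun with Hoechst 33342; HCS fluorescence imaging, bidirectional fit versus DMSO.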
# [7] = APR_HepG2_MitoMass_72hr: Apredica 72-hour HepG2 Assay for Mitochondrial Mass (AID 2282924); details: high-content imaging, actives raise or lower the signal;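 further: MitoTracker Red CMXRos stain intensity per cell imaged as mitochondrial mass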
# Summary of the method: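 HepG2 cells were exposed for 72 hr to compounds at 0.39–200 uM (ten concentrations, duplicate, 0.5% v/v DMSO final). Live cells were stained with 250 nM MitoTracker Red CMXRos for 30 min, then fixed in 3.7% formaldehyde and imaged by HCS fluorescence.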
# [8] = APR_HepG2_NuclearSize_72hr: Apredica 72-hour HepG2 Assay for Nuclear Size (AID 2282925); details: high-content imaging, actives raise or lower the signal
# Summary of the method: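 HepG2 cells were exposed to compounds at ten concentrations from 0.39 to 200 uM (duplicate, 0.5% DMSO final) for 72 hr. After fixation in 3.7% formaldehyde, nuclei were stained with Hoechst 33342 (2 ug/mL) and imaged at 20x.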
# [9] = ATG_CRE_CIS: Attagene CIS-FACTORIAL HepG2 Assay for human cAMP Responsive Element (CRE) binding protein 3 (AID 2282926); details: HepG2 CRE cis-reporter, Attagene multiplexed mRNA; actives raise or lower the signal
# Summary of the method: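 Endogenous CRE-binding activity in HepG2 is reported through a cis-regulated transfected reporter. Following a day of exposure, mRNA levels are determined by reverse transcription PCR and fluorescent fragment analysis; fits run in both directions versus DMSO.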
# [10] = target: CCAAT/enhancer-binding protein beta (Homo sapiens) (UniProt P17676); assay: ATG_C_EBP_CIS: Attagene CIS-FACTORIAL HepG2 Assay for human CCAAT/Enhancer Binding Protein (C/EBP) beta (AID 2282927); details: HepG2 Attagene cis-factorial transcription factor reporter; actives raise or lower the signal
# Summary of the method: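 Following a 24 h incubation with test chemical, transfected HepG2 cells yielded RNA whose reporter transcripts were quantified by RT-PCR and fluorescent capillary electrophoresis, with DMSO serving as baseline for bidirectional fitting.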
# [11] = ATG_CMV_CIS: Attagene CIS-FACTORIAL HepG2 Assay for human CMV (Internal Marker) (AID 2282928); details: HepG2 CMV promoter reporter, transcription factor profiling; actives raise or lower the signal;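 further: endpoint acts as a background internal control marker rather than a target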
# Summary of the method: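 CMV internal-marker background readout in transiently transfected HepG2 cells bearing cis-regulated reporter units. Reporter mRNA is measured 24 h after dosing by RT-PCR and capillary electrophoresis, with bidirectional fitting against DMSO.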
# [12] = ATG_DR4_LXR_CIS: Attagene CIS-FACTORIAL HepG2 Assay for human Liver X Receptor (LXR), DR4 submotif (AID 2282929); details: HepG2 Attagene DR4 cis-reporter, mRNA transcription; actives raise or lower the signal
# Summary of the method: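 Readout: reporter transcript fluorescence after RT-PCR and capillary electrophoresis, fitted bidirectionally against DMSO controls. Human HepG2 liver cells carried transiently transfected multiplexed reporter constructs; endogenous transcription factor activity measured 24 h post-dosing.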
# [13] = target: Aryl hydrocarbon receptor (Homo sapiens) (UniProt P35869); assay: ATG_Ahr_CIS: Attagene CIS-FACTORIAL HepG2 Assay for human Aryl Hydrocarbon Receptor (Ahr) (AID 2282930); details: HepG2 AhR cis-factorial reporter transcription; actives raise or lower the signal
# Summary of the method: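 Values derive from bidirectional fitting against DMSO negative control. Underlying signal: cis-element reporter mRNA in transiently transfected HepG2, harvested 24 h post-dose and measured by RT-PCR plus capillary electrophoresis.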
# [14] = ATG_AP_1_CIS: Attagene CIS-FACTORIAL HepG2 Assay for human Activator Protein 1 (AP-1) (AID 2282931); details: HepG2 Attagene cis-factorial AP-1 reporter mRNA; actives raise or lower the signal
# Summary of the method: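 Reporter transcripts were measured 24 h after dosing by RT-PCR and capillary electrophoresis of fluorescent fragments. Cells: HepG2 carrying transfected cis-regulated reporter constructs reading endogenous factor activity. Gain or loss fitted against DMSO.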
# [15] = ATG_AP_2_CIS: Attagene CIS-FACTORIAL HepG2 Assay for human Activator Protein 2 (AP-2) (AID 2282932); details: HepG2 AP-2 cis-reporter, Attagene transcription factor profiling; actives raise or lower the signal
# Summary of the method: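 Bidirectional curve fitting against DMSO was applied to reporter mRNA signals from HepG2 cells 24 h after dosing. Cis-promoter reporter units, transiently transfected, were read by RT-PCR plus capillary electrophoresis.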
# [16] = ATG_BRE_CIS: Attagene CIS-FACTORIAL HepG2 Assay for human Bone Morphogenetic Protein (BMP) Response Element (BRE) (AID 2282933); details: HepG2 BMP response element reporter, Attagene transcription factor profiling; actives raise or lower the signal
# Summary of the method: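 A HepG2 multiplex reporter system measured inducible reporter mRNA 24 h post-dosing. Detection: RT-PCR, 6-FAM primer extension, HpaI digestion, capillary electrophoresis. Activity fitted bidirectionally relative to DMSO.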
# [17] = target: Retinoic acid receptor alpha (Homo sapiens) (UniProt P10276); assay: ATG_DR5_RAR_CIS: Attagene CIS-FACTORIAL HepG2 Assay for human Retinoic Acid Receptor Alpha (RARE), DR5 submotif (AID 2282934); details: HepG2 Attagene cis-factorial RARE DR5 reporter, mRNA; actives raise or lower the signal;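 on AC50: reporter responds to endogenous RAR alpha beta and gamma in HepG2 not RARA alone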
# Summary of the method: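 Endpoint fitted in both directions relative to DMSO as negative control. It reflects DR5 cis-element reporter mRNA induction in transiently transfected HepG2 cells, measured 24 h after dosing through RT-PCR and fluorescent capillary electrophoresis.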
# [18] = target: Transcription factor E2F1 (Homo sapiens) (UniProt Q01094); assay: ATG_E2F_CIS: Attagene CIS-FACTORIAL HepG2 Assay for human E2F Transcription Factor 1 (AID 2282935); details: HepG2 Attagene cis-reporter, E2F reporter RNA transcripts; actives raise or lower the signal
# Summary of the method: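 Multiplexed cis-reporter assay: HepG2, transient transfection, 24 h dosing, mRNA quantitation by labeled RT-PCR and CE.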
# [19] = APR_HepG2_p53Act_72hr: Apredica 72-hour HepG2 Assay for p53 Activation (AID 2282923); details: high-content imaging, actives raise or lower the signal;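 further: average cellular p53 protein immunofluorescence intensity in HepG2 cells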
# Summary of the method: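 HepG2 cells exposed 72 h to 0.39–200 uM in 0.5% DMSO, duplicates. Fixed, permeabilized cells immunostained for p53 (Cy5) with Hoechst; imaged at 20x, fluorescence analyzed bidirectionally against DMSO.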
# Sequence of Aryl hydrocarbon receptor (Homo sapiens) (P35869 whole entry, looked up): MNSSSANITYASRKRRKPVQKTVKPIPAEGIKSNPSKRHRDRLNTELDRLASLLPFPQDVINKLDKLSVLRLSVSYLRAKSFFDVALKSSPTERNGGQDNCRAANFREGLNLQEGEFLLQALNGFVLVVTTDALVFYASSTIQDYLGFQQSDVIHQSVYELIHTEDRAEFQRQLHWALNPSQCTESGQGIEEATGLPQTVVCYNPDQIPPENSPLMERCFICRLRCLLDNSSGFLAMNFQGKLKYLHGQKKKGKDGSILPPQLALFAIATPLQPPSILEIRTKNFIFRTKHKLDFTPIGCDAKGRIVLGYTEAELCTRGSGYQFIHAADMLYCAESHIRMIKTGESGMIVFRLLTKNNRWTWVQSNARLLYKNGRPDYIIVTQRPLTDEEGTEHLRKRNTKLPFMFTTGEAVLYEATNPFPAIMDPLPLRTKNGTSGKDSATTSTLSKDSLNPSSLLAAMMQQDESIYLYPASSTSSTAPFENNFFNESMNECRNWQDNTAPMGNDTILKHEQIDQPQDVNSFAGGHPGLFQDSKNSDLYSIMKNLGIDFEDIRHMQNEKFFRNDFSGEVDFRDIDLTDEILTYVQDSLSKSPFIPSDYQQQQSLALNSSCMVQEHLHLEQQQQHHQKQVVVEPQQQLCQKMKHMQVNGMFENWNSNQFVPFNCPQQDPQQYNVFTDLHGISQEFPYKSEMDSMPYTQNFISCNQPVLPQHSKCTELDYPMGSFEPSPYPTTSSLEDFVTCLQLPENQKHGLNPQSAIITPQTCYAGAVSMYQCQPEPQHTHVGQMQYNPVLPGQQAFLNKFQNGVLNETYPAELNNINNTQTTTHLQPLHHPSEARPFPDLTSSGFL
# Sequence of Transcription factor E2F1 (Homo sapiens) (Q01094 whole entry, looked up): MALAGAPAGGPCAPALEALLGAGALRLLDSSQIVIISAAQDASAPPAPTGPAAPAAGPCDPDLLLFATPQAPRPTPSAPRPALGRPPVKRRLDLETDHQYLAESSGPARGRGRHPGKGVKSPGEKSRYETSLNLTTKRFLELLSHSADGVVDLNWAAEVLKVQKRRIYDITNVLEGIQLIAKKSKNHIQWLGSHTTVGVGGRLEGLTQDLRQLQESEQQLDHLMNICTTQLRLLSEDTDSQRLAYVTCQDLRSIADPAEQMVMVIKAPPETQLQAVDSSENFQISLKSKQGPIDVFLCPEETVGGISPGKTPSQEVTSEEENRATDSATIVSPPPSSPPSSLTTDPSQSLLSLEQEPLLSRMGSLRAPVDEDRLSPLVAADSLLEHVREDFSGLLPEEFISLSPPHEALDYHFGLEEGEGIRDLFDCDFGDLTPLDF
# Sequence of CCAAT/enhancer-binding protein beta (Homo sapiens) (P17676 whole entry, looked up): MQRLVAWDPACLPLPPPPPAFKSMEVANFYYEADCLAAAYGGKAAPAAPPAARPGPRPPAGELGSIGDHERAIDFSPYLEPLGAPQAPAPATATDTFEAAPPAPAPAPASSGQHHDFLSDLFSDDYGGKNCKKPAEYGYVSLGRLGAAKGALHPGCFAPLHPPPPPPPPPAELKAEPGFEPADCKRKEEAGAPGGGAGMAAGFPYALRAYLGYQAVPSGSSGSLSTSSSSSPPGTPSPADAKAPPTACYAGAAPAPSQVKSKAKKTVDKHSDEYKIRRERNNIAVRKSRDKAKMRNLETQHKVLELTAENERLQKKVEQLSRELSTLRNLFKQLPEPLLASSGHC
# Sequence of Retinoic acid receptor alpha (Homo sapiens) (P10276 whole entry, looked up): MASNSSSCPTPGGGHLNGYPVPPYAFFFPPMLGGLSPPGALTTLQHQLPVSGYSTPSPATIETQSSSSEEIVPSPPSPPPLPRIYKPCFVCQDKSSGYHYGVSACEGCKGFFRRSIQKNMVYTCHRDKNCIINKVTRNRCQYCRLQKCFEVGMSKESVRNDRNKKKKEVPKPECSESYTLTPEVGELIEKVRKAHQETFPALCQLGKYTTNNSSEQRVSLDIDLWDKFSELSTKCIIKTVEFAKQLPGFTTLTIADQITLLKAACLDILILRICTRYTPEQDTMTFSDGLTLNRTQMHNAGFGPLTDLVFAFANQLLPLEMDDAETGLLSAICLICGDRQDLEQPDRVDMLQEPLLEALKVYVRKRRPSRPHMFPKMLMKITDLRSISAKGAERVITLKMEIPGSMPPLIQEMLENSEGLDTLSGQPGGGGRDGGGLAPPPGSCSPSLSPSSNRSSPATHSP
smiles,measurement,setting,value
Cc1ccccc1CO[C@@H]1C[C@@]2(C(C)C)CC[C@]1(C)O2,outcome,[1],inactive
same,outcome,[2],inactive
same,outcome,[3],inactive
same,outcome,[4],inactive
same,outcome,[5],inactive
same,outcome,[6],inactive
same,outcome,[7],inactive
same,outcome,[8],inactive
same,outcome,[9],inactive
same,outcome,[10],inactive
same,outcome,[11],inactive
same,outcome,[12],inactive
same,outcome,[13],inactive
same,outcome,[14],inactive
same,outcome,[15],inactive
same,outcome,[16],inactive
same,outcome,[17],inactive
same,outcome,[18],inactive
COS(=O)(=O)OC,outcome,[1],inactive
same,outcome,[2],inactive
same,outcome,[3],inactive
same,outcome,[4],inactive
same,outcome,[5],inactive
same,outcome,[6],inactive
same,outcome,[19],inactive
same,outcome,[7],inactive
same,outcome,[8],inactive
same,outcome,[9],inactive
same,outcome,[10],inactive
same,outcome,[11],inactive
same,outcome,[12],inactive
same,outcome,[14],inactive
same,outcome,[15],inactive
same,outcome,[16],inactive
same,outcome,[17],inactive
same,outcome,[18],inactive
Cc1cc(O)ccc1Cl,outcome,[1],inactive
same,outcome,[2],inactive
same,outcome,[3],inactive
same,outcome,[4],inactive
same,outcome,[5],inactive
same,outcome,[6],inactive
same,outcome,[19],inactive
same,outcome,[7],inactive
same,outcome,[8],inactive
same,outcome,[9],inactive
same,outcome,[10],inactive
same,outcome,[11],inactive
same,outcome,[12],inactive
same,outcome,[14],inactive
same,outcome,[15],inactive
same,outcome,[16],inactive
same,outcome,[17],inactive
same,outcome,[18],inactive
CC(C)(c1ccccc1)c1ccc(O)cc1,AC50,[1],97 µM (active)
same,outcome,[2],inactive
same,outcome,[3],inactive
same,outcome,[4],inactive
same,outcome,[5],inactive
same,outcome,[6],inactive
same,outcome,[19],inactive
same,outcome,[7],inactive
same,outcome,[8],inactive
same,AC50,[9],33.4 µM (active) and 38.9 µM (active)
same,outcome,[9],inactive
same,AC50,[10],46.6 µM (active)
same,outcome,[10],inactive
same,AC50,[11],23.8 µM (active) and 38.4 µM (active) and 43 µM (active)
same,outcome,[11],inactive
same,AC50,[12],40.4 µM (active) [middle of 4 runs]
same,AC50,[14],45.8 µM (active) [middle of 4 runs]
same,AC50,[15],33.4 µM (active)
same,outcome,[15],inactive
same,AC50,[16],33.4 µM (active)
same,outcome,[16],inactive
same,AC50,[17],1.8 µM (active) and 11.7 µM (active)
same,outcome,[17],inactive
same,AC50,[18],56.3 µM (active)
same,outcome,[18],inactive
CN(C)CCO,outcome,[1],inactive
same,outcome,[2],inactive
same,outcome,[3],inactive
same,outcome,[4],inactive
same,outcome,[5],inactive
same,outcome,[6],inactive
same,outcome,[19],inactive
same,outcome,[7],inactive
same,outcome,[8],inactive
same,outcome,[9],inactive
same,outcome,[10],inactive
same,outcome,[11],inactive
same,outcome,[12],inactive
same,outcome,[13],inactive
same,outcome,[14],inactive
same,outcome,[15],inactive
same,outcome,[16],inactive
same,outcome,[17],inactive
same,outcome,[18],inactive
Cc1ccccc1[N+](=O)[O-],outcome,[1],inactive
same,outcome,[2],inactive
same,outcome,[3],inactive
same,outcome,[4],inactive
same,outcome,[5],inactive
same,outcome,[6],inactive
same,outcome,[19],inactive
same,outcome,[7],inactive
same,outcome,[8],inactive
same,outcome,[9],inactive
same,outcome,[10],inactive
same,outcome,[11],inactive
same,outcome,[12],inactive
same,outcome,[14],inactive
same,outcome,[15],inactive
same,outcome,[16],inactive
same,outcome,[17],inactive
same,outcome,[18],inactive
